From PubChem
D2 PAM-1 – D2 dopamine receptor (human) potentiation. AID 485347. 340,000 compounds, 0.34% hits. HEK293 T-REx D2, calcium flux, EC20 dopamine potentiation. P14416. potentiation, % at 10 µM;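 active means potentiation over 3 SD above the plate norm, cut at about 30% in these data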; further: 0% is about no effect
Target sequence (P14416 whole entry, looked up): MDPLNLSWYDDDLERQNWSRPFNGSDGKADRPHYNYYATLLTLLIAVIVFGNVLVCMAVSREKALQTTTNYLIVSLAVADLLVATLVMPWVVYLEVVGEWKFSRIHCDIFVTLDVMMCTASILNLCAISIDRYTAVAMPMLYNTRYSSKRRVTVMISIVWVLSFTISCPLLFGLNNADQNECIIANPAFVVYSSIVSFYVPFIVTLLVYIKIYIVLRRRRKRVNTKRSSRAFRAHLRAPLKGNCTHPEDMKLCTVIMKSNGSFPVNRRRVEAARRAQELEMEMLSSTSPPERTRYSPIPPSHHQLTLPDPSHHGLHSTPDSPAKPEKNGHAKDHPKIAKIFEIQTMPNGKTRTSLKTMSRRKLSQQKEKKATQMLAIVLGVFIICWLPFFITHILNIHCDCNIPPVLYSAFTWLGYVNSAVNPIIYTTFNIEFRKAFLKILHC
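Potentiation of an EC20 dopamine calcium response measured kinetically over 180 s, after a preceding 180 s compound-only read flagging agonists. Cells: inducible Hek293 Trex D2 line, 4000/well, cultured overnight at 30 C before dye loading.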
D2 ag-1 – D2 dopamine receptor (human) agonism. P14416. HEK293 T-REx D2 cells, calcium flux agonist mode. AID 485358. 340,000 compounds, 0.53% hits. activation, % at 2 µM;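 active means activation over 3 SD above normal in the single-dose calcium agonist read, cut at about 30% in these data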; further: 0% is about no effect
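Agonism is scored from calcium flux in a force-coupled, inducible HEK293 cell line expressing D2, read kinetically for 180 s after compound addition against dopamine controls.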
D2 antag – antagonizes the human D2 dopamine receptor; HEK293 TREx D2 cells, calcium flux, dopamine EC80; inhibition, % at 10 µM; 340,000 compounds, 2% hits; in the data active means inhibition above about 30%; inactive means below that, where a call was filed; further: 0% is about no effect
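Tetracycline-induced HEK293 TREx cells expressing D2 receptor forced-coupled to calcium signalling, loaded with no-wash calcium dye. Compounds added and calcium flux read 180 s, then dopamine added at EC80 and read a further 180 s.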
D2 PAM-2 – positive allosteric modulators of human D2 dopamine receptor; 360,000 compounds, 0.23% hits; AID 624464; potentiation, % (concentration not given with the values); DiscoveRx D2 beta-arrestin cells, luminescence, 90 min; 100% = 57 uM dopamine signal; in the data active means potentiation above about 50%; inconclusive means mostly about 30% to 49%
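PathHunter beta-arrestin assay in DiscoveRx D2 cells. Compounds were added with an EC20 of dopamine (50 nM final) for 90 min at 37 deg C. Luminescence was read 1 h after detection reagent, with 57 uM dopamine as the EC100 control.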
D2 ag-2 – human D2 receptor agonism in beta-arrestin assay; 360,000 compounds, 0.084% hits; activation, % (test concentration not listed); DiscoveRx PathHunter D2 beta-arrestin, luminescence, 90 min; 100% = 57 uM dopamine signal; AID 624465; P14416; in the data active means activation above about 40%; inconclusive means between about 15% and that limit
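DiscoveRx PathHunter D2 beta-arrestin cells (2,100/well) attached overnight, then compound-stimulated 90 min at 37 C in HBSS/10 mM HEPES/0.1% Tween-20 buffer; beta-galactosidase complementation read by luminescence after 1 h at ambient temperature. Dopamine 57 uM final (EC100) as control.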
Starred values were filed as active, the others as inactive; ? = inconclusive; . = not tested or not shown. Compounds with a hit are over-represented: about 2.4% of the library has one in this group of screens.

SMILES	D2 PAM-1	D2 ag-1	D2 antag	D2 PAM-2	D2 ag-2
Cc1ccsc1C(C(=O)NCc1ccccc1)N(C(=O)c1csnn1)c1ccccc1 (stereo unspecified)	-6	-1	33*	-3	-1
O=C(O)/C=C/C(=O)NCc1ccccc1	-9	-1	-12	19	-1
Cc1nc2c(C(=O)NCCC(C)C)c[nH]n2c(=O)c1Cc1ccccc1F	5	1	37*	5	3
O=C1CCC2CN3CCc4c([nH]c5ccccc45)C3CC2C1 (stereo unspecified)	.	.	.	-14	2
CCOC(=O)C1(CCc2ccccc2)CCN(Cc2c(O)cccc2OC)CC1	-20	0	37*	-2	-4
COc1ccccc1CCNC(=O)Cn1ccc2cc(S(=O)(=O)N3CCC(C)CC3)ccc21	34*	0	5	-6	1
COc1ccccc1N1CCN(Cc2nc(N)nc(Nc3ccccc3)n2)CC1	-24	8	34*	-14	0
CCOc1ccc(OCC)c(NS(=O)(=O)c2ccc3c(c2)CCCN3C(C)=O)c1	6	1	.	.	.
COc1cc(OC)cc(C(=O)Nc2ccc(S(=O)(=O)Nc3nc(C)cc(C)n3)cc2)c1	1	-1	34*	-4	5
Cc1ccc(S(=O)(=O)N/N=C\c2ccc([N+](=O)[O-])o2)cc1	-3	-1	6	1	0
CC(C)CC(=O)N1CCC(N2CCN(c3ccccc3)CC2)CC1	6	0	-6	?	?
O=C(CC1Sc2ccccc2NC1=O)Nc1cccc(C(F)(F)F)c1 (stereo unspecified)	-12	0	.	.	.
COc1ccc(OC)c(CCNC(=O)Cn2ccc3cc(S(=O)(=O)N4CCCC4)ccc32)c1	4	0	-3	-11	0
COc1ccc(N2CCN(Cc3nc(N)nc(Nc4ccc(C)c(Cl)c4)n3)CC2)cc1	-4	2	-10	-12	1
COc1cc2[nH]cc(C(=O)NCc3ccccc3)c(=O)c2cc1OC	15	1	10	-4	5
COc1ccc(Br)cc1CN1CCCC(C(=O)N2CCCCCC2)C1 (stereo unspecified)	-6	1	32*	-35	-4
COC(=O)c1sc(-c2ccccc2)cc1NC(=O)Nc1ccc(F)cc1	0	-1	.	.	.
O=C(/C=C/c1cccs1)NC1CCS(=O)(=O)C1 (stereo unspecified)	-8	32*	-9	-1	2
COc1ccc(C2CC(c3ccccc3)=NN2C(=O)COC(=O)c2cc(S(=O)(=O)N3CCOCC3)ccc2Cl)cc1 (stereo unspecified)	2	2	32*	-11	-1
COc1ccc2[nH]c3c(=O)n4c(nc3c2c1)SCC4	-4	1	11	13	5
O=C(NC1CCCC1)C1CCC(CNS(=O)(=O)c2ccccc2)CC1 (stereo unspecified)	-2	-1	-4	-7	-4
Cc1ccc(NC(=O)CN(C)C(=O)c2cccc(S(=O)(=O)NCc3ccccc3)c2)cc1	-2	0	46*	-38	-3
COc1ccc(Cl)cc1C1CC(=O)Nc2cc3c(cc21)OCCO3 (stereo unspecified)	5	0	.	.	.
Nc1nc(CN2CCCCCC2)nc(Nc2ccccc2)n1	7	-1	10	-4	0
COc1ccc(NC(=O)N2CCN(S(C)(=O)=O)CC2)cc1	12	2	34*	-4	-1
SMILES	D2 PAM-1	D2 ag-1	D2 antag	D2 PAM-2	D2 ag-2
COc1ccc(NC2=NCC(=O)N2c2ccccc2F)cc1	7	-1	37*	-1	-4
COCCCn1c(SCC(=O)NCc2ccccc2)nc2c(sc3ccccc32)c1=O	4	-1	.	.	.
Cc1cc(N/N=C/c2ccc(O)cc2O)nc(-c2ccccc2O)n1	2	0	-9	?	41*
Cc1cccc(NC(=O)C2CCCN(C(=O)Nc3ccc(F)cc3)C2)c1 (stereo unspecified)	1	-2	31*	-20	-4
O=C1c2cc3ccccc3c(-c3ccccc3)c2C(=O)N1c1ccccn1	2	6	46*	-21	-4
O=S(=O)(Nc1ccccn1)c1ccc(Cl)c2ccccc12	-2	-1	31*	1	2
Cc1cccc(C(=O)O/N=C(\N)Cc2ccc([N+](=O)[O-])cc2)c1	6	0	16	148*	?
Cc1ccc(N2CCN(C(=O)c3cn(C)c4ccc(S(=O)(=O)N5CCC(C)CC5)cc4c3=O)CC2C)cc1 (stereo unspecified)	0	-1	.	.	.
N/C(=N\OC(=O)c1cc(-c2ccccc2)nc2ccccc12)c1ccccn1	-2	-2	24	7	48*
CC(=O)c1ccc2noc(-c3ccc(F)cc3)c2c1	3	1	34*	59*	6
NC(=S)NNC(=O)C12CC3CC(CC(C3)C1)C2	-13	62*	44*	-3	-1
O=C(CCc1nc(-c2ccccc2)no1)Nc1cccnc1	-8	0	58*	-4	-1
CC(C)c1ccccc1-n1cc[nH]c1=S	5	2	-16	-11	-3
CCOc1ccc(NC(=O)c2ccc(F)c(S(=O)(=O)NCc3ccc4c(c3)OCO4)c2)cc1	-1	0	.	.	.
O=C1CSC2(C(=O)N(Cc3ccccc3F)c3ccccc32)N1c1cccc(C(F)(F)F)c1 (stereo unspecified)	2	0	.	.	.
COc1ccc(CC(=O)Nc2ccc(S(=O)(=O)Nc3nccs3)cc2)cc1	-3	0	25	-1	-3
Cc1ccsc1/C=N/NC(=O)c1nnn(-c2nonc2N)c1-c1ccc2c(c1)OCO2	-6	1	2	0	-2
CCOC(=O)N1CCN(C(=O)c2c(O)c3cccc4c3n(c2=O)CC4)CC1	37*	0	15	-2	-5
Cc1ccc(NC(=O)NCCc2c(C)nn(C)c2C)c(Cl)c1	7	1	.	.	.
COc1ccc(CCNC(=O)COC(=O)c2ccc(N3CCCC3=O)cc2)cc1OC	11	2	-2	3	2
O=C(O)/C=C/c1ccc([N+](=O)[O-])o1	2	1	18	2	14
